# Records with an inconclusive call do not appear. A call without a number means that no potency is given here. Activity calls are given as the source filed them. Calls come from the whole dose curve; as a rule, active = well fitted curve in the direction sought with a large enough effect; inconclusive = small, poorly fitted or top-dose-only effect, or another doubt; inactive = no such curve, though single readings can be large; an effect the other way counts as inactive or inconclusive.
# Key:
# [1] = molecular target: Aldehyde dehydrogenase, mitochondrial (Homo sapiens) (UniProt P05091); test: qHTS for Inhibitors of the Aldehyde Dehydrogenase Family (ALDH2) Primary screen (AID 2061308); note: nearly all actives have a fitted effect of over 55% in size
# [2] = molecular target: Retinaldehyde dehydrogenase 3 (Homo sapiens) (UniProt P47895); test: qHTS for Inhibitors of the Aldehyde Dehydrogenase Family (ALDH1A3) Primary screen (AID 2061315)
SMILES,Potency [1],Potency [2]
N#Cc1nc(Nc2cc(F)cc(F)c2)c2ncn(CCCN3CCCC3)c2n1,inactive,inactive
Cc1cc2c(s1)c1cnn(Cc3ccc(F)c(C)c3)c(=O)c1n2C,inactive,inactive
FC(F)(F)c1ccc(-c2nc(NCc3ccc(-c4ccnc(C(F)(F)F)c4)cc3)c3ccccc3n2)cc1,inactive,inactive
Cc1ccc(C(=O)Nc2nnc(-c3ccco3)o2)cc1,inactive,inactive
O=[S+]([O-])(Nc1ccccc1)c1ccc(NCc2cccc(C(F)(F)F)c2F)cc1,inactive,inactive
Cc1cc2c(s1)c1cnn(Cc3ccc(C)c(F)c3F)c(=O)c1n2C,inactive,inactive
CNc1oc(-c2cccc(Cl)c2)nc1C#N,inactive,inactive
O=C(Nc1ccc(F)c(C(F)(F)F)c1)Nc1cccc(-c2ccncc2)n1,inactive,inactive
COc1cccc(C)c1NC(=O)C(OC(=O)CNC(=O)c1ccccc1)c1ccccc1 (stereo not given),inactive,inactive
Oc1ccc(CCc2ccccc2)c2cccnc12,inactive,inactive
O=c1c2ccc([N+](=O)[O-])cc2nc2sc(Nc3ccc4c(c3)CCC4)nn12,inactive,inactive
COC(=O)c1ccccc1S(=O)(=O)Nc1cc(=O)c2ccccc2[nH]1,inactive,inactive
Cc1cn([C@H]2C[C@H](N[S+](=O)([O-])Cc3cccc(Cl)c3)[C@@H](CO)O2)c(=O)[nH]c1=O,inactive,inactive
FC(F)(F)c1ccccc1-c1nc(NCc2ccc3c(c2)OCO3)c2ccccc2n1,inactive,inactive
Cc1ccc(-c2c(C(=O)CF)n(CCCO)c3ncnc(N)c23)cc1,inactive,inactive
Cc1ccnc(NC(=S)N[C@H]2CCN(c3cccc(C(F)(F)F)c3)C2)c1,inactive,inactive
O=C(O)c1cc(F)c(S(=O)(=O)N2CCN(S(=O)(=O)c3ccc4c(c3)OCCO4)CC2)cc1F,inactive,inactive
Cc1ccc(NS(=O)(=O)c2ccc(F)cc2)cc1C,inactive,inactive
CCCn1c(C)nc2c(NCc3ccccc3)nc(C)nc21,inactive,inactive
COc1ccc(N2C(=O)c3ccccc3S2(=O)=O)cc1,inactive,inactive
CC(=O)NC(c1cc(Cl)c2cccnc2c1O)C(C)C (stereo not given),inactive,inactive
COc1ccc(C2=Nn3c(nnc3-c3ccccc3F)SC2)cc1OCC1CC1,inactive,inactive
Cc1cc(C)nc(NC(=S)N2CCN(c3ccc(F)cc3F)CC2)c1,inactive,inactive

SMILES,Potency [1],Potency [2]
CCOC(=O)c1ccc(NC(=O)CN2CCCCC2)cc1,inactive,inactive
O=S(=O)(c1cccc2ccccc12)n1ccc2ccc(N3CCN4CCCC4C3)cc21 (stereo not given),inactive,inactive
Cc1cc(C)nc(NC(=S)N2CCN(c3cccc4nccn34)CC2)c1,inactive,inactive
N#Cc1nc(Nc2ccc(Br)cc2)nc(NC2CCCC2)n1,inactive,inactive
Cc1cc(C)n2ncc(C(=O)Nc3cccc(C(F)(F)F)c3)c2n1,inactive,inactive
C=C1CCC[C@]2(C)C[C@]3(O)OC(=O)C(C)=C3C[C@@H]12,inactive,inactive
Cc1cc2c(s1)c1cnn(Cc3cc(F)c(Cl)cc3Cl)c(=O)c1n2C,inactive,inactive
CCN1CCCC1Cn1c(-c2ccccc2)nc2c(N3CCOCC3)nc(C)nc21 (stereo not given),inactive,inactive
Cc1c(P(=S)(c2ccccc2)c2ccccc2)c2ccccc2n1C(=O)NCc1ccc(F)cc1,inactive,inactive
O=S(=O)(NCC1CC1)c1ccc(Nc2nccc(N3CCCc4cc(O)ccc43)n2)cc1,inactive,inactive
Cc1cc2c(s1)c1cnn(Cc3cccc(C(F)(F)F)c3)c(=O)c1n2C,inactive,inactive
O=C(O)c1ccccc1-c1noc(-c2ccccc2F)n1,inactive,inactive
Cc1cc2c(s1)c1cnn(Cc3c(F)c(F)cc(F)c3F)c(=O)c1n2C,inactive,inactive
c1ccc(CNCc2nnc(-c3cc4ccccc4[nH]3)o2)cc1,inactive,inactive
Cc1ccc(OCCn2c(CCNC(=O)c3ccsc3)nc3ccccc32)cc1,inactive,inactive
N#Cc1no[n+]([O-])c1-c1ccccc1,inactive,inactive
CC(C)(O)C1Cc2c(ccc(C(=O)CCc3ccccc3)c2O)O1 (stereo not given),inactive,inactive
CCOC(=O)C1CCN(C(=O)C(C)(C)NC(=O)Nc2ccc3sccc3c2)CC1,inactive,inactive
Cc1ccc(S(=O)(=O)Nc2cccc(C(=O)Nc3nc(-c4ccccc4)cs3)c2)cc1,inactive,inactive
Cc1cc(C)nc(NC(=S)N2CCN(c3ncc(Cl)cc3Cl)CC2)c1,inactive,inactive
O=S(=O)(Cc1ccc(Cl)c(Cl)c1)Nc1nnc(-c2ccncc2)s1,inactive,inactive
O=S(=O)(NC1CCN(S(=O)(=O)c2c(F)cccc2F)C1)c1ccc2c(c1)OCCO2 (stereo not given),inactive,inactive
O=C(NC(c1ccco1)c1cc(Cl)c2cccnc2c1O)c1ccsc1 (stereo not given),inactive,inactive

SMILES,Potency [1],Potency [2]
Oc1ccc(CNCc2ccccc2F)c2cccnc12,inactive,inactive
FC(F)(F)c1cccc(-c2nc(NCc3ccc(-c4cccnc4)cc3)c3ccccc3n2)c1,inactive,inactive
Cc1ccc(-c2nc3c(c(SCC(=O)Nc4cccc(C(=O)O)c4)n2)Cc2cccc(C)c2O3)cc1,inactive,inactive
N#Cc1ccc(NS(=O)(=O)c2ccc3c(c2)CCC(=O)N3)cc1,inactive,inactive
Cc1ccc(NS(=O)(=O)c2ccc(Cl)cc2)cc1C,inactive,inactive
CCn1c(-c2nonc2N)nc2c(C#CC(C)(C)O)ncc(OCC3CCCNC3)c21 (stereo not given),inactive,inactive
CC(=O)Nc1cccc(OC2=NS(=O)(=O)c3ccccc32)c1,inactive,inactive
Nc1ccc2c(=O)n3nc(Nc4ccc5c(c4)CCC5)sc3nc2c1,inactive,inactive
COc1cccc(-c2ccc3ncnc(NCc4ccc5c(c4)OCO5)c3c2)c1,inactive,inactive
O=C(Nc1ccc(Cl)c(Cl)c1)Nc1nnc(Br)s1,inactive,inactive
COc1cc(O)c(C(CC(=O)N2CCCC(C)C2)c2ccc3c(c2)OCO3)c(OC)c1 (stereo not given),inactive,inactive
COc1cc(O)c(C(CC(=O)N2CC(C)OC(C)C2)c2ccc3c(c2)OCO3)c(OC)c1 (stereo not given),inactive,inactive
CC(C)(C)NC(=O)Nc1nnc(-c2ccncc2)s1,inactive,inactive
Clc1ccc(-c2nc3ccccc3s2)cc1,inactive,inactive
CC(C)Cc1ccc(-c2ccc(=O)n(CC(=O)NCCc3ccccc3)n2)cc1,inactive,inactive
O=C1CCCC2=C1C(c1[nH]ncc1Cl)N=C(Nc1nc3cccc(Cl)c3o1)N2 (stereo not given),inactive,inactive
O=C(Cc1ccc(Cl)c(Cl)c1)Nc1ccc(S(=O)(=O)NCc2ccco2)cc1,inactive,inactive
Cc1cc(-c2ccccc2)nc2c(C(=O)Nc3ccc4c(c3)CCC4)cnn12,inactive,inactive
CC1CC(=O)NN=C1c1ccc(NCC(C)(C)NCC(O)COc2cc(Cl)ccc2C#N)cc1 (stereo not given),inactive,inactive
c1nc(N2CCNCC2)c2cc(-c3ccc4c(c3)OCO4)ccc2n1,inactive,inactive
O=C(Nc1ccccc1)Nc1nnc(-c2ccncc2)s1,inactive,inactive
Oc1cccc2c(-c3nn[nH]n3)ccnc12,inactive,inactive
COc1cccc(C2c3c(ncn(-c4ccccc4Br)c3=N)Oc3ccc4ccccc4c32)c1 (stereo not given),inactive,inactive

SMILES,Potency [1],Potency [2]
Cc1cc(C)nc(/N=C(\NC#N)N2CCN(c3cccc(C(F)(F)F)c3)CC2)c1,inactive,inactive
Cc1ccccc1S(=O)(=O)N1CCN(S(=O)(=O)c2ccc3c(c2)OCCO3)CC1,inactive,inactive
CC(C)(C)CNc1ncnc2ccc(-c3ccc(CO)o3)cc12,inactive,inactive
CC1=C(C(=O)NCc2ccccc2)C(c2ccccc2Br)N=C(Nc2nc3ccccc3o2)N1 (stereo not given),inactive,inactive
Cc1ccc(CNc2ccc(N3CCN(C(=O)OC(C)(C)C)CC3=O)cc2)cc1,inactive,inactive
Cn1c(=O)c2c(nc(CN3CCN(C(=O)C4CC4)CC3)n2Cc2cccc(F)c2)n(C)c1=O,inactive,inactive
CC(=O)Nc1sc2c(c1-c1ccc3c(c1)CCO3)CCNC2,inactive,inactive
Cc1ccc(S(=O)(=O)Nc2ccccc2Nc2nc(-c3ccccc3)cs2)cc1,inactive,inactive
CCOC(=O)c1ccoc1-c1ccc2ncnc(NCCc3cnc[nH]3)c2c1,inactive,inactive
COc1cnccc1-c1nc(Nc2ccc(F)c(F)c2)c2ccccc2n1,inactive,inactive
Cc1cnc(-c2ccccc2C2COC2)nc1NCc1ccc(-c2cccnc2)cc1,inactive,inactive
COc1cc(O)c(C(CC(=O)N2CCC(C)CC2)c2ccc(OC)c(OC)c2)c(OC)c1 (stereo not given),inactive,inactive
O=S(=O)(Nc1nc(CN2CCOCC2)nc2sc3c(c12)CCC3)c1ccc2c(c1)OCCO2,inactive,inactive
Cc1cccc(C)c1SC1=NS(=O)(=O)c2ccccc21,inactive,inactive
CNc1oc(-c2ccc(F)cc2)nc1C#N,inactive,inactive
COc1cccc(C2c3c(ncn(-c4ccc5c(c4)OCO5)c3=N)Oc3ccc4ccccc4c32)c1 (stereo not given),inactive,inactive
O=C(Nc1ncc(Cc2ccc(C(F)(F)F)cc2)s1)c1cnc(-c2ccccc2)[nH]1,inactive,inactive
O=C(Nc1ccc(F)c(C(F)(F)F)c1)Nc1nc(-c2ccncc2)cs1,inactive,inactive
N#Cc1ccc(NS(=O)(=O)c2ccc(NC(=O)Cc3ccc(F)c(Cl)c3)cc2)cc1,inactive,inactive
COc1ccccc1C1=Nn2c(nnc2-c2cccc(OC)c2OC)SC1,inactive,inactive
O=C1c2ccccc2C(=O)N1c1nccs1,inactive,inactive

# — PubChem BioAssay (NCATS)
